Data as given in PubChem BioAssay (NCI).
Compounds without any hit were thinned out: in the full panel of roughly 83,000, 20% have a hit.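 Cell lines were cultured in 96-well plates, exposed to a single compound concentration, and assessed for percent growth 48 hours later.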 Active and inactive are the calls of the source. How the source made its calls: active means growth percent below 10; inactive means the rest.

Experiments:
Test in all cases: NCI-60 one-dose screen, 48 h (100 = growth as untreated, 0 = no growth, -100 = all killed)
Details in all cases: 10 µM unless noted
NCI-H23 lung = system: NCI-H23 lung
NCI-H226 lung = system: NCI-H226 lung
NCI-H322M lung = system: NCI-H322M lung
HOP-62 NSCLC = system: HOP-62 NSCLC
NCI-H460 lung = system: NCI-H460 lung
HOP-92 NSCLC = system: HOP-92 NSCLC
NCI-H522 lung = system: NCI-H522 lung
A549/ATCC NSCLC = system: A549/ATCC NSCLC
786-0 renal = system: 786-0 renal
COLO 205 colon = system: COLO 205 colon
DU-145 prostate = system: DU-145 prostate
K-562 leukemia = system: K-562 leukemia
MALME-3M melanoma = system: MALME-3M melanoma
MDA-MB-231 breast = system: MDA-MB-231 breast
RXF 393 renal = system: RXF 393 renal
SF-268 CNS = system: SF-268 CNS
SF-295 CNS = system: SF-295 CNS
SF-539 CNS = system: SF-539 CNS
UACC-257 melanoma = system: UACC-257 melanoma
M14 melanoma = system: M14 melanoma

Measured: growth

CC(C)(C)OC(=O)N1C/C(=C\c2ccc(F)cc2)C(=O)/C(=C/c2ccc(F)cc2)C1
active: NCI-H23 lung -77.7% | NCI-H226 lung -43.8% | NCI-H460 lung 1.19% | HOP-92 NSCLC -30.5% | NCI-H522 lung -89% | 786-0 renal -74.8% | COLO 205 colon -47.2% | DU-145 prostate 9.97% | K-562 leukemia 9.9% | MALME-3M melanoma -75.5% | MDA-MB-231 breast -54.4% | RXF 393 renal -88.1% | SF-268 CNS -46.1% | SF-295 CNS -75.1% | SF-539 CNS -98.3% | UACC-257 melanoma -42.1% | M14 melanoma -71.5%
inactive: NCI-H322M lung 29.6% | HOP-62 NSCLC 14.6% | A549/ATCC NSCLC 35.3%

N#Cc1ccc(C(=O)NNC(=O)CSc2nc3sc4c(c3c(=O)n2-c2ccc(Cl)cc2)CCCC4)cc1
active: HOP-62 NSCLC 7.62% | MDA-MB-231 breast 3.65% | SF-539 CNS -43.9%
inactive: NCI-H23 lung 33.2% | NCI-H226 lung 54.1% | NCI-H322M lung 51.7% | NCI-H460 lung 51.8% | HOP-92 NSCLC 45.6% | NCI-H522 lung 61.5% | A549/ATCC NSCLC 61.9% | 786-0 renal 75.5% | COLO 205 colon 110% | DU-145 prostate 70.4% | K-562 leukemia 63.4% | MALME-3M melanoma 39.5% | RXF 393 renal 47.5% | SF-268 CNS 92.7% | SF-295 CNS 62.7% | UACC-257 melanoma 91.4% | M14 melanoma 44.7%

Cn1cc(-c2cc(N)n3nc(-c4c[nH]c5ccc(F)cc45)cc3n2)c2cc(Br)cnc21
inactive: NCI-H23 lung 94.3% | NCI-H226 lung 68.6% | NCI-H322M lung 80.1% | HOP-62 NSCLC 71.1% | NCI-H460 lung 57.5% | HOP-92 NSCLC 27.3% | NCI-H522 lung 27.6% | A549/ATCC NSCLC 54% | 786-0 renal 44.4% | COLO 205 colon 119% | DU-145 prostate 69.9% | MALME-3M melanoma 75.6% | MDA-MB-231 breast 13.2% | RXF 393 renal 11.7% | SF-268 CNS 89.3% | SF-295 CNS 69.6% | SF-539 CNS 52.8% | UACC-257 melanoma 84.6% | M14 melanoma 55.4%
active: K-562 leukemia -69%

CC(C)(C)C(=O)C1CC(C#N)=C2C=Cc3c(ccc4ccccc34)N21 (stereo not given)
inactive: NCI-H23 lung 89.2% | NCI-H226 lung 77% | NCI-H322M lung 101% | HOP-62 NSCLC 88.3% | NCI-H460 lung 97.8% | HOP-92 NSCLC 70.7% | NCI-H522 lung 83.9% | A549/ATCC NSCLC 81.2% | 786-0 renal 76.6% | COLO 205 colon 93.6% | DU-145 prostate 102% | K-562 leukemia 85.4% | MALME-3M melanoma 102% | MDA-MB-231 breast 80.7% | RXF 393 renal 91.8% | SF-268 CNS 83.1% | SF-295 CNS 83.4% | SF-539 CNS 67.4% | UACC-257 melanoma 84.7% | M14 melanoma 105%
